Records with an inconclusive call do not appear. Calls of active or inactive are those of the source. The call rests on the fitted dose curve; in most records, active means well fitted inhibition curve with a large enough effect in the signal ratio in the repeat runs (not every such curve was filed as active); inconclusive means weak or mixed curves, or effect the other way; inactive means no such curve, though single readings can be large or run the other way; the % refers to the signal ratio.
biological target: Vitamin D3 receptor (Homo sapiens) (UniProt P11473); test: qHTS assay to identify small molecule antagonists of the vitamin D receptor (VDR) signaling pathway (AID 743223); conditions: VDR-UAS-bla HEK293T, beta-lactamase FRET ratio, 16 h; series mostly up to 61 µM
Sequence (P11473 whole entry, looked up): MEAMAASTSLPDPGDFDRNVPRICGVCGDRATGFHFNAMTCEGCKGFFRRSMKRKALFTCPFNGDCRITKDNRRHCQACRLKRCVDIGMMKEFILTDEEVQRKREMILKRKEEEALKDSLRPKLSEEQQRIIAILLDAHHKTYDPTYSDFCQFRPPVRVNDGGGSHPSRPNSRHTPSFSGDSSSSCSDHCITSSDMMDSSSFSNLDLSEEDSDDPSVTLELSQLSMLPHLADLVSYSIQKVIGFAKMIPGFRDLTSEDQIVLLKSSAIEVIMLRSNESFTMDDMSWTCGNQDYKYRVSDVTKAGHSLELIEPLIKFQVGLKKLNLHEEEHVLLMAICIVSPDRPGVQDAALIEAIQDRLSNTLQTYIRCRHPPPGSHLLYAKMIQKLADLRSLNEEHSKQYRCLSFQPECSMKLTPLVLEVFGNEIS
Source text: U.S. Tox21 Program National Center for Advancing Translational Sciences [NCATS] NIH Chemical Genomics Center [NCGC] U.S. Environmental Protection Agency [EPA] National Institutes of Environmental Health Sciences [NIEHS] National Toxicology Program [NTP] U.S. Food and Drug Administration [FDA] Tox21 Assay Overview: The vitamin D receptor (VDR), a member of nuclear hormone receptor superfamily, plays a critical role in calcium homeostasis and bone metabolism. It is also involved in cell differentiation and growth, and thrombogenicity.
Tox21 Assay Protocol Summary: VDR-bla cells were dispensed at 2,000 cells/5 uL of assay medium per well into black wall/clear-bottom 1536-well plates using a Multidrop Combi (Thermo Fisher Scientific, Waltham, MA) dispenser. After the assay plates were incubated at a 37C and 5% CO2 for 4 h, 23 nL of compounds dissolved in DMSO, positive controls or DMSO only was transferred to the assay plate by a Pintool station (Kalypsys, San Diego, CA), followed by addition of 1 uL of 1alpha, 25-Dihydroxy Vitamin D3 (3 nM, final concentration in the wells) using a Bioraptr Flying Reagent Dispenser (FRD) workstation (Beckman Coulter, Indianapolis, IN). The plates were incubated at 37C and 5% CO2 for 16 h, and then 1 uL of LiveBLAzerTM B/G FRET substrate was added using a Bioraptr FRD. The plates were incubated at room temperature for 2 h and fluorescence intensity was measured by an Envision plate reader (PerkinElmer, Shelton, CT).

**Q.** Which outcome does the source give for `CN1C(=S)CN=C(c2ccccc2)c2cc(Cl)ccc21` here?
**A.** Its outcome is “inactive”.

**Q.** `CN(N=O)C(N)=O` was tested. Which outcome did it give?
**A.** The outcome was “inactive”.

**Q.** For `CCC1(c2ccccc2)C(=O)N=C(O)NC1=O` (stereo not given), which outcome is on record?
**A.** The outcome was “inactive”.

**Q.** `CN1CCN(C(=O)O[C@H]2c3nccnc3C(=O)N2c2ccc(Cl)cn2)CC1` was tested. Which outcome did it give?
**A.** Its outcome is “inactive”.

**Q.** For `Cc1ncsc1CCCl`, which outcome is on record?
**A.** The outcome was “inactive”.

**Q.** For `CC1COC2(c3ccccc3Cl)c3cc(Cl)ccc3NC(=O)CN12` (stereo not given), which outcome is on record?
**A.** Its outcome is “inactive”.

**Q.** With `CCC(=O)C(CCN(C)C)(c1ccccc1)c1ccccc1` as the molecule, how does the outcome read?
**A.** The outcome was “inactive”.

**Q.** `Cc1cc(C)nc(Nc2ccccc2)n1` was tested. Which outcome did it give?
**A.** Its outcome is “inactive”.

**Q.** Which outcome does the source give for `c1ccc(N2CCNCC2)cc1` here?
**A.** The outcome was “inactive”.

**Q.** How did the outcome turn out when `CN/C(=N\[N+](=O)[O-])NCC1CCOC1` (stereo not given) was run?
**A.** The outcome was “inactive”.

**Q.** For `CC1CCC(=O)O1` (stereo not given), which outcome is on record?
**A.** The outcome was “inactive”.

**Q.** With `CCCCOC(=O)c1ccccc1N` as the molecule, how does the outcome read?
**A.** The outcome was “inactive”.

**Q.** Which outcome does the source give for `Cc1ccccc1CO[C@@H]1C[C@@]2(C(C)C)CC[C@]1(C)O2` here?
**A.** The outcome was “inactive”.

**Q.** Which outcome does the source give for `CC1CN1P(=O)(N1CC1C)N1CC1C` (stereo not given) here?
**A.** The outcome was “inactive”.

**Q.** Which outcome does the source give for `CNC(=O)Oc1ccccc1C1OCCO1` here?
**A.** Its outcome is “inactive”.

**Q.** How did the outcome turn out when `COc1ccc2c(c1OC)CN1CCc3cc4c(cc3C1C2)OCO4` (stereo not given) was run?
**A.** Its outcome is “inactive”.

**Q.** For `O=C1c2ccccc2C(=O)c2ccccc21`, which outcome is on record?
**A.** Its outcome is “inactive”.

**Q.** `Nc1n[nH]c(N)n1` was tested. Which outcome did it give?
**A.** The outcome was “inactive”.

**Q.** With `O=C(Cc1ccccc1)OCc1ccccc1` as the molecule, how does the outcome read?
**A.** The outcome was “inactive”.

**Q.** With `CC(COc1ccc(Oc2ccccc2)cc1)Oc1ccccn1` (stereo not given) as the molecule, how does the outcome read?
**A.** The outcome was “inactive”.

**Q.** `CCCCP(CCCC)CCCC` was tested. Which outcome did it give?
**A.** The outcome was “inactive”.

**Q.** How did the outcome turn out when `CC(CC(C#N)(c1ccccc1)c1ccccc1)N(C)C` (stereo not given) was run?
**A.** Its outcome is “inactive”.

**Q.** With `CCC(=O)c1ccccc1` as the molecule, how does the outcome read?
**A.** The outcome was “inactive”.

**Q.** With `CCOP(=S)(Oc1cnc(C(C)(C)C)nc1)OC(C)C` (stereo not given) as the molecule, how does the outcome read?
**A.** The outcome was “inactive”.

**Q.** For `CC(Oc1ccc(Oc2ncc(C(F)(F)F)cc2Cl)cc1)C(=O)O` (stereo not given), which outcome is on record?
**A.** Its outcome is “inactive”.

**Q.** `Nc1cc(Cl)ccc1O` was tested. Which outcome did it give?
**A.** Its outcome is “inactive”.

**Q.** `CC1(C)CON(Cc2ccccc2Cl)C1=O` was tested. Which outcome did it give?
**A.** Its outcome is “inactive”.

**Q.** `O=C(O)c1ccc2[nH]cc(CCCCN3CC=C(c4ccccc4)CC3)c2c1` was tested. Which outcome did it give?
**A.** Its outcome is “inactive”.

**Q.** For `Nc1c(Br)cc([N+](=O)[O-])cc1[N+](=O)[O-]`, which outcome is on record?
**A.** Its outcome is “inactive”.

**Q.** With `O=C1CN2CCOC2(c2ccccc2Cl)c2cc(Cl)ccc2N1` (stereo not given) as the molecule, how does the outcome read?
**A.** The outcome was “inactive”.

**Q.** `C[N+](C)=CCl` was tested. Which outcome did it give?
**A.** Its outcome is “inactive”.

**Q.** How did the outcome turn out when `COc1cc(OC)nc(Sc2cccc(Cl)c2C(=O)O)n1` was run?
**A.** Its outcome is “inactive”.

**Q.** With `Cc1ncc2n1-c1ccc(Cl)cc1C(c1ccccc1F)=NC2` as the molecule, how does the outcome read?
**A.** The outcome was “inactive”.

**Q.** Which outcome does the source give for `N#CCCC#N` here?
**A.** The outcome was “inactive”.

**Q.** For `COC(=O)COc1ccc(Cl)cc1Cl`, which outcome is on record?
**A.** Its outcome is “inactive”.

**Q.** How did the outcome turn out when `CCN(Cc1ccc(Cl)nc1)/C(=C/[N+](=O)[O-])NC` was run?
**A.** The outcome was “inactive”.

**Q.** For `O=[N+]([O-])c1cccc2cccnc12`, which outcome is on record?
**A.** The outcome was “inactive”.

**Q.** With `ClC(Cl)C(Cl)Cl` as the molecule, how does the outcome read?
**A.** The outcome was “inactive”.

**Q.** For `CNC(=O)O/N=C(\C)SC`, which outcome is on record?
**A.** Its outcome is “inactive”.

**Q.** For `c1cc2c(c(N3CCNCC3)c1)OCCO2`, which outcome is on record?
**A.** The outcome was “inactive”.

Source: PubChem BioAssay (Tox21)
